# The entries come from a sample that favours hits as a whole.
# Eya2 inh – qHTS Assay for Inhibitors of the Phosphatase Activity of Eya2 | Protein phosphatase EYA2 (Homo sapiens), O00167 | recombinant Eya2, OMFP fluorescence dephosphorylation (OMFP is methylfluorescein phosphate) | Potency, µM (top dose mostly 76.9 µM), for inactives: at the highest dose activity, negative = inhibition, hits mostly inhibitors | 330,000 tested, 0.006% active | AID 488837, 2010; further: on the % scale 0 is the no-effect control and ±100 the full control effect
#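 Eya2 (0.2 uM) preincubated 10 min at ambient with compound, then OMFP substrate added at 50 uM; 10 min reaction in 50 mM HEPES pH 7.5, 50 mM NaCl, 5 uM MgCl2, 0.05% BSA, 1 mM DTT. Fluorescence read at Ex 485/Em 525 nm.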
# USP2a block – qHTS Assay for Inhibitors of Ubiquitin-specific Protease USP2a Using CHOP2 as the Reporter; 330,000 tested, 0.01% active; Ubiquitin carboxyl-terminal hydrolase 2 (Homo sapiens), O75604; AID 463254, 2010; USP2 core, Ub-CHOP2 coupled fluorogenic reporter, 485/531; Potency, µM (top dose mostly 38.3 µM), for inactives: top-dose activity change, negative = inhibition, actives largely listed as inhibitors;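 further: plate controls were DMSO wells for no effect and full inhibition by NEM control for full effect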
#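 Deubiquitinase activity read as fluorescence (485/531 nm) after Ub-CHOP2 cleavage activates the enterokinase reporter on its substrate; USP2 core 10nM, Ub-CHOP2 and substrate 25nM each, 30min compound preincubation then 60min RT; data normalized to NEM, curves fitted.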
# ClpP mod – qHTS Assay for Activators of ClpP | ATP-dependent Clp protease proteolytic subunit (Bacillus subtilis (strain 168)), P80244 | purified B. subtilis ClpP, FRET peptide cleavage, 20 min | Potency, µM (doses to about 57.5 µM), without a hit: at the highest dose activity change, negative = active | 340,000 tested, 1.9% active; active means well fitted falling curve with a large enough effect; inconclusive means small, poorly fitted or top-dose-only effect; inactive means no such curve, though single readings can be large or run the other way; further: the source files actives as falling curves though it sought activators and does not explain the sign; nearly all actives have a fitted effect of over 65% in size
#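 Buffer: 100 mM Tris/HCl pH8, 100 mM KCl, 0.05% low protease BSA, 2.5% glycerol, 0.01% Tween-20. ClpP 10 microg/mL final; 20 min RT; delta FRET normalized to ADEP and DMSO controls.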
# GALK inhibitor – qHTS Assay for Inhibitors of Human Galactokinase (GALK). Potency, µM (top dose mostly 57.5 µM), inactives show at the highest dose activity change, negative = inhibition, most hits filed as inhibitors. AID 1868, 2009. Purified GALK, Kinase-Glo residual ATP luminescence. 270,000 tested, 0.007% active. P51570; further: on the % scale 0 is the no-effect control and ±100 the full control effect
# Target sequence (P51570 whole entry, looked up): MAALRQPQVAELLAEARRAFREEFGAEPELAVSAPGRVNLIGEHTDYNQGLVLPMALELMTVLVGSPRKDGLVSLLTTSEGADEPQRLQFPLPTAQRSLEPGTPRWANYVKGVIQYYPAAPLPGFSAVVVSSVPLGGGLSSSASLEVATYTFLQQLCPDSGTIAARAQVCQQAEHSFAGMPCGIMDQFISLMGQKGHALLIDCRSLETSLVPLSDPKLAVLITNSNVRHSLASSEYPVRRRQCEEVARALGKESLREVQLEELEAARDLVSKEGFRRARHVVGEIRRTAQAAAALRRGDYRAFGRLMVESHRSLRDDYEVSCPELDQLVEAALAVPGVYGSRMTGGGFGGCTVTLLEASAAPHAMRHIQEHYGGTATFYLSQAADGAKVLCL
#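 GALK at 5 nM final was combined with compound, 35 uM ATP and 100 uM galactose in HEPES pH8.0 with MgCl2 and DTT. The reaction ran one hour at room temperature before luminescent ATP detection.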
# An asterisk follows results filed as active; ? = inconclusive; · = not tested or not shown; ! = a repeat was not active. Unless noted, the call rests on the fitted dose curve; in most records, active means well fitted inhibition curve with a large enough effect; inconclusive means small, poorly fitted or top-dose-only effect, or effect the other way; inactive means flat fitted curve, though single readings scatter. Potency means the concentration at half of the fitted maximal effect.
SMILES,Eya2 inh,USP2a block,ClpP mod,GALK inhibitor
CCCc1ccc2oc(C(=O)N(Cc3ccncc3)CC3CCCO3)c(C)c2c1 (stereo not given),1%,-1%,0%,6%
Cc1cc(Cl)ccc1NC(=S)NC(C)(C)C,-1%,1%,2%,5%
Nc1c(S(=O)(=O)c2cccs2)c2nc3ccccc3nc2n1Cc1ccc2c(c1)OCO2,-27%,2%,14µM*,0%
COc1ccc(CNC(=O)c2cc3c(=O)n(Cc4cccs4)ccc3nc2C)cc1,·,·,14µM*,·
COc1cc2c(-c3ccc(O)cc3)nc3c(c(C)nn3-c3ccccc3)c2cc1OC,-4%,1%,8.9µM*,0%
O=C(NCCc1ccccc1)C(c1ccncc1)N(C(=O)c1csnn1)C1CC1 (stereo not given),-3%,-3%,-2%,0%
Cc1ccc(C(=O)Nc2ccc(N3CCN(C)CC3)nc2)cc1,-11%,0%,·,-1%
COc1ccc(C(=O)OCCN2C(=O)c3ccccc3C2=O)cc1OC,·,·,-1%,·
O=C(CN1CCOCC1)Nc1ccc(-c2nc3ccccc3[nH]2)cc1,18%,-2%,25µM*,-5%
O=c1cc(/C=C/c2ccccc2)oc2c1ccc1ccccc12,1%,2%,28µM*,·
CCOC(=O)c1c(NC(=O)c2c(-c3ccccc3)noc2C)sc(C)c1-c1ccccc1,4%,3%,14µM*,0%
Cc1cccc(C)c1NC(=O)CN(C)C(=O)c1cc(S(=O)(=O)N(C)C)ccc1N1CCCC1,-11%,1%,-23%,·
COc1ccc(CC(=O)NNC(=O)c2cccs2)cc1OC,-3%,-2%,·,12%
CC(C)(C)C(=O)Nc1ccc2c(c1)C(=O)C(=O)c1ccccc1-2,·,·,4%,·
CS(=O)(=O)Nc1cccc(-c2cnc3ccccc3n2)c1,5%,2%,·,·
CCOC(=O)Cc1c(C)nc2c(-c3cccc(Br)c3)c[nH]n2c1=O,-4%,-7%,14µM*,-1%
CC(=O)Nc1ccc(NC(=O)Cn2c(=O)ccc3cc(S(=O)(=O)N4CCC(C)CC4)ccc32)cc1,·,·,2%,·
COC(=O)c1ccccc1NC(=O)NCc1cccnc1,4%,0%,28µM*,0%
CCc1ccc2occ(CC(=O)Nc3c(C(=O)Nc4ccc(Cl)cc4)oc4ccccc34)c2c1,·,·,16µM*,·
COc1cc(OC)c(S(=O)(=O)N2CCN(C(=O)c3ccco3)CC2)cc1NC(C)=O,16%,1%,2%,2%
CC(C)n1cc(CN2CCC(Oc3ccc(C(=O)N4CCCCC4)cc3)CC2)cn1,-12%,0%,22µM*,-2%
CCCCNC(=O)c1cnc2sc(N3CCCCC3)nn2c1=O,·,·,4%,·
O=C(OCC#CCSc1nnc(-c2cccc3ccccc23)o1)c1cccs1,5%,2%,28µM*!,-3%
O=C(N/N=C/c1cn(-c2cccs2)nc1-c1ccccc1)c1ccccc1Br,3%,0%,22µM*,0%
CC(NC(=O)c1ccccc1)c1nc2ccccc2n1Cc1ccc(Cl)cc1 (stereo not given),·,·,2%,·
SMILES,Eya2 inh,USP2a block,ClpP mod,GALK inhibitor
COc1ccc(-c2ccc(-c3noc(-c4ccco4)n3)c(OC)n2)cc1,-10%,4%,28µM*,-2%
CCC(C)NC(=O)CN1C(=O)NC2NC(=O)NC21 (stereo not given),-14%,4%,1%,1%
Cc1cccn2c(=O)c3cc(C(=O)NC4CCCC4)c(=N)n(C4CCCC4)c3nc12,-13%,5%,?,0%
COc1ccc(-c2ccnc3nc(N4CCOCC4)nn23)cc1,-2%,2%,16µM*,3%
CC(C)CNc1ncnc2c1sc1nc(N3CCOCC3)c3c(c12)CC(C)(C)OC3,-3%,2%,6.3µM*,-4%
Cc1ccc(/C=N/NC(=O)CNC(=O)COc2ccccc2)cc1,-5%,0%,-1%,0%
O=c1[nH]c(C2CCCN(S(=O)(=O)c3ccccc3Cl)C2)nc2c1nnn2Cc1ccc(OC(F)(F)F)cc1 (stereo not given),·,·,-3%,·
Cc1ccc(C)c(S(=O)(=O)Nc2ccccc2C(=O)Nc2cc(C)on2)c1,-4%,-2%,16µM*,-3%
